Reference: PubChem BioAssay (NCATS)
Records with an inconclusive call do not appear. Values without a mark were called inactive. Active and inactive are the calls of the source. The call rests on the fitted dose curve; in most records, active means well fitted inhibition curve with a large enough effect; inconclusive means small, poorly fitted or top-dose-only effect; inactive means flat fitted curve, though single readings scatter.

Test: qHTS to identify inhibitors of the type 1 interferon - major histocompatibility complex class I in skeletal muscle: primary screen against the NCATS LOPAC collection (AID 1347405);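 further: lytic HiBiT luminescence reporting HLA-B protein level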
Details: iHSKM muscle cells, IFN-b-induced MHC-I HiBiT luminescence, 24 h; series mostly up to 45.9 µM; activity change, negative = inhibition: at the top concentration
Outline: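 After 24 h at 37 C with compounds (7-point, 1:4.3 dilutions, 46 uM top final) plus 4 ng/ml IFN-beta, luminescence from lytic HiBiT detection was measured. HLA-B*08:01 in C25cl48 myoblasts carried an endogenous C-terminal HiBiT tag; medium lacked dexamethasone.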
On the % scale 0 is the no-effect control and ±100 the full control effect; potency means the concentration at half of the fitted maximal effect.

| Compound | activity change, negative = inhibition [%] | Potency |
| --- | --- | --- |
| Nc1ncnc2c1ncn2[C@@H]1O[C@H](COP(=O)(O)OP(=O)(O)OP(=O)(O)OP(=O)(O)OC[C@@H]2O[C@H](n3cnc4c(N)ncnc43)[C@@H](O)[C@H]2O)[C@@H](O)[C@H]1O | -7.23 |  |
| CC(C)(C=O)Cc1cc(C(C)(C)C)c(O)c(C(C)(C)C)c1 | -26.5 |  |
| CCC(CO)Nc1nc(NCc2ccccc2)c2ncn(C(C)C)c2n1 (centres undefined) |  | 15.8 µM (active) |
| C[N+]1(C)CCC(OC(=O)C(c2ccccc2)c2ccccc2)CC1 | -6.77 |  |
| S=c1[nH]c(-c2ccccc2)cn1-c1ccccc1 | -8.96 |  |
| CC(C)c1cccc(C(C)C)c1N1C(=O)c2ccc(O)cc2C1=O | -24.3 |  |
| CN1C2CC(OC(=O)[C@H](CO)c3ccccc3)CC1C1OC12 (some centres undefined) | -5.34 |  |
| CCOC(=O)C1=C(C)NC(C)=C(C(=O)OCC)C1c1c(F)c(F)c(F)c(F)c1F |  | 20 µM (active) |
| COc1cccc(C(=O)NCCN2CCN(c3ccc(Cl)cc3)CC2)c1 | -12.8 |  |
| Oc1cc2c(cc1O)CN(C(=S)NCCc1ccc(Cl)cc1)CCC2 | -22.6 |  |
| CN(CCCOc1ccc(Cc2ccccc2)cc1)CCC(=O)O | -6.31 |  |
| Cn1c(=O)c2[nH]c(-c3ccccc3)nc2n(C)c1=O | -4.75 |  |
| CN(C)CCC(c1ccc(Cl)cc1)c1ccccn1 (centres undefined) | 5.41 |  |
| C[N+]1(C)C2CC(OC(=O)[C@H](CO)c3ccccc3)CC1C1OC12 (some centres undefined) |  | inactive |
| Cc1ccc(S(=O)(=O)/C=C/C#N)cc1 |  | 12.6 µM (active) |
| OC[C@H]1O[C@@H](n2cnc3c(NC4CCCCC4)ncnc32)[C@H](O)[C@@H]1O | -13.5 |  |
| S=C(S)OC1CC2CC1C1CCCC21 (centres undefined) | 4.89 |  |
| Nc1nc(Nc2ccccc2)nc2c1ncn2[C@@H]1O[C@H](CO)[C@@H](O)[C@H]1O | -7.94 |  |
| Clc1ccc(N2CCN(Cc3c[nH]c4ncccc34)CC2)cc1 | -17.8 |  |
| CNC(=O)[C@H]1O[C@@H](n2cnc3c(NCc4ccc(N)cc4)ncnc32)[C@H](O)[C@@H]1O | -12.1 |  |

| Compound | activity change, negative = inhibition [%] | Potency |
| --- | --- | --- |
| Fc1ccc2[nH]c(CN3CCN(c4ccccn4)CC3)cc2c1 | 1.95 |  |
| N#C/C(=C\c1ccc(-c2cc(Cl)ccc2Cl)o1)C(=O)Nc1cccc2ncccc12 |  | 14.1 µM (active) |
| COc1cc(SC)ccc1C(=O)N1CCC(Cc2ccccc2)CC1 | -15.6 |  |
| Oc1cc(O)cc(/C=C/c2ccc(O)c(O)c2)c1 | -14.7 |  |
| NS(=O)(=O)c1ccc(-n2nc(C(F)(F)F)cc2-c2ccc(Cl)cc2)cc1 | -23.5 |  |
| CCNC(=O)[C@H]1O[C@@H](n2cnc3c(N)nc(NCCc4ccc(CCC(=O)O)cc4)nc32)[C@H](O)C1O (some centres undefined) | -14.7 |  |
| c1ccc(-c2ccccn2)nc1 | 8.95 |  |
| CC(C)NC[C@H](O)COc1cccc2[nH]ccc12 | -1.52 |  |
| O=C(c1ccc(Cl)cc1)N1CCN(c2ccc([N+](=O)[O-])c3ncccc23)CC1 | -17.3 |  |
| Fc1ccc(C(OCCCc2cnc[nH]2)c2ccc(F)cc2)cc1 | -8.96 |  |
| COC(=O)c1c(C)[nH]c(C)c1C(=O)c1ccccc1Cc1ccccc1 | -22.5 |  |
| CNc1ncnc2c1ncn2[C@@H]1O[C@H](CO)[C@@H](O)[C@H]1O | -14.7 |  |
| O=C1NC(=O)c2c1c(-c1ccccc1)cc1[nH]c3ccc(O)cc3c21 |  | 14.1 µM (active) |
| N#C/C(=C\c1ccc(O)c(O)c1)C(=O)c1ccc(O)c(O)c1 | -18.6 |  |
| COc1ccc(Br)cc1S(=O)(=O)NC(=O)/C=C/c1ccccc1Cc1ccc2ccccc2c1 | -15.4 |  |
| O=c1[nH]c2cc([N+](=O)[O-])c([N+](=O)[O-])cc2[nH]c1=O | -0.832 |  |
| O=C(Nc1ccc2c(c1)CCN(Cc1ncn[nH]1)C2)c1ccccc1-c1ccc(C(F)(F)F)cc1 | -14.7 |  |
| Cn1c(=O)c(-c2c(Cl)cccc2Cl)cc2cnc(Nc3ccc(N4CCOCC4)cc3)nc21 |  | 0.631 µM (active) |
| COc1ccc(NC(=O)/C=C/c2ccc(Cl)cc2)cc1 | -10.5 |  |
